The text below walks through data of PubChem BioAssay (NCATS).

Results filed as inconclusive are left out. Active and inactive are the calls of the source. Unless noted, calls follow the shape of the full dose curve.

Assay [1] deals with Estrogen receptor (Homo sapiens) (UniProt P03372). The assay is described as follows: qHTS assay for small molecule agonists of estrogen receptor alpha signaling (AID 588514).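 Also: 0% = vehicle only and 100% = reference agonist; nearly all actives have a fitted effect of over 70% in size.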 The essentials: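 Read-out: CCF4 fluorescence from a beta-lactamase reporter in ER-alpha-UAS-bla HEK 293 cells after 18 hrs of compound exposure at 37 C. Normalized to 20 nM 17-beta-estradiol (100%) and DMSO (0%).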
(In general: qHTS replaces the single test concentration by a dilution series.)

The target of assay [2] is Glucocorticoid receptor (Homo sapiens) (UniProt P04150). Briefly: qHTS assay for small molecule antagonists of glucocorticoid receptor signaling (AID 588533; active = well fitted inhibition curve with a large enough effect in the signal ratio, with a control signal flat, not every such curve was filed as active; the % refers to the signal ratio;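 also: cells stimulated with 2 nM dexamethasone as agonist; % is scaled to controls: 0 for no effect and ±100 for the full control effect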). The essentials:
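Antagonist-mode qHTS: compound titrations added to GRE-bla HeLa cells, then dexamethasone 2 nM final; 18 h, 37 C. CCF4 FRET fluorescence normalized to dexamethasone and DMSO; IC50 from Hill fit.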

In assay [3] the target is Retinoic acid receptor RXR-alpha (Homo sapiens) (UniProt P19793). Briefly: qHTS assay for small molecule agonists of retinoid X receptor alpha signaling (AID 588544).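 Also: 0% = DMSO basal wells and 100% = reference agonist.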
Assay [4] deals with Thyroid hormone receptor beta (Homo sapiens) (UniProt P10828). Briefly: qHTS assay for small molecule agonists of thyroid hormone receptor beta signaling (AID 588545). The essentials:
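Agonist activity was read as beta-lactamase CCF4 fluorescence (405 ex, 460/530 em), scaled between DMSO (0%) and 10 nM T3 (100%), then Hill-fitted for EC50 and efficacy. HEK 293 TR-UAS-bla cells in 2% charcoal/dextran FBS medium were exposed 18 h at 37 C.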

Assay [5] is described as follows: qHTS assay for small molecule antagonists of retinoid X receptor alpha signaling (AID 588546; active = well fitted inhibition curve with a large enough effect in the signal ratio, with a control signal flat, not every such curve was filed as active; the % refers to the signal ratio;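 also: cells stimulated with 9-cis-retinoic acid as agonist; % is scaled to controls: 0 for no effect and ±100 for the full control effect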). Conditions: HEK293T RXRa-UAS-bla, beta-lactamase ratio, antagonist mode; measured here: W530 green channel, cytotoxicity proxy. The essentials: (§1)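 Beta-lactamase reporter inhibition, read as CCF4 fluorescence ratio (ex 405, em 460/530 nm) after 2 h at RT. HEK293T UAS-bla cells, 2500/well, were stimulated with 9-cis-RA at 500 or 100 nM final alongside test compound for 18 h at 37 C.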

For assay [6], the target named is Retinoic acid receptor RXR-alpha (Homo sapiens) (UniProt P19793). The assay is described as above. Conditions: HEK293T RXRa-UAS-bla, beta-lactamase ratio, antagonist mode. The essentials: as §1
A short description of assay [7]: qHTS assay for small molecule activators of the p53 signaling pathway (AID 651743; active = well fitted activation curve with a large enough effect in the signal ratio, not every such curve was filed as active; the % refers to the signal ratio; also: series mostly up to about 92 µM; % of control where 0% means no effect). Conditions: HCT-116 p53RE-bla, beta-lactamase FRET ratio, 16 h; activation: stronger effect = higher value. The essentials:
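A beta-lactamase reporter under p53 response element control, stably carried by HCT-116 cells, reported pathway activation. Test compounds were applied for 16 hours at 37 C, and fluorescence was measured 2 hours after adding the B/G FRET substrate.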

Assay [8] can be described thus: qHTS assay for small molecule activators of the nuclear factor-kappa B (NF-kB) signaling pathway (AID 651749; active = well fitted activation curve with a large enough effect in the signal ratio; the % refers to the signal ratio; also: series mostly up to about 77 µM; % of control where 0% means no effect). Conditions: NF-kB-bla ME-180 cells, beta-lactamase FRET ratio, 16 h; activation: stronger effect = higher value. The essentials:
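FRET-based beta-lactamase detection in ME-180 cells reports NF-kB response-element-driven transcription following overnight (16 hr) compound treatment.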

Assay [9] deals with Peroxisome proliferator-activated receptor alpha (Homo sapiens) (UniProt Q07869). Briefly: qHTS assay for small molecule agonists of the peroxisome proliferator-activated receptor alpha (PPARalpha) signaling pathway (AID 651778; active = well fitted curve in the direction sought with a large enough effect; an effect the other way counts as inactive or inconclusive; also: % of control where 0% means no effect). The following applies: PathHunter PPARalpha complementation, chemiluminescence, 6 h; max response: stronger effect = higher value. The essentials:
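Chemiluminescence from complemented enzyme reported PPARalpha activation in cells after 6 hr of compound treatment at 37 C. The detection reagent was incubated for 60 min at room temperature, and compounds were scored as agonists.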

Assay [10] can be described thus: qHTS assay for small molecule agonists of the antioxidant response element (ARE) signaling pathway measured by Nrf2-dependant transcriptional activity (AID 720636; active = well fitted curve in the direction sought with a large enough effect in the repeat runs; an effect the other way counts as inactive or inconclusive;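 also: HepG2 cells with an ARE-driven luciferase reporter; % of control where 0% means no effect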). The essentials: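 In HepG2 cells engineered with an Nrf2-responsive luciferase gene, ARE induction was quantified as luminescence after 16 hr compound treatment at 37 C.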
Assay [11] is described as follows: qHTS assay for small molecule agonists of the antioxidant response element (ARE) signaling pathway measured by Nrf2-dependant transcriptional activity - cell viability counter screen (AID 720653; active = well fitted curve in the direction sought with a large enough effect in the repeat runs; an effect the other way counts as inactive or inconclusive; also: % is scaled to controls: 0 for no effect and ±100 for the full control effect). The following applies: ARE-bla HepG2 viability, CellTiter-Glo ATP luminescence, 16 h; max response: stronger effect = lower value. The essentials: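 Cytotoxicity counter screen: intracellular ATP quantified by CellTiter-Glo luminescence in the same ARE-bla HepG2 plates, after 16 h compound exposure and a 2 h beta-lactamase substrate step.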

Assay [12] is described as follows: qHTS assay for cell viability of HEK293 cells (AID 743288; active = well fitted curve in the direction sought with a large enough effect; an effect the other way counts as inactive or inconclusive; also: % is scaled to controls: 0 for no effect and ±100 for the full control effect; nearly all actives have a fitted effect of over 50% in size). The following applies: ATP luminescence (CellTiter-Glo), 18 h; max response: stronger effect = lower value. The essentials: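 Steps: plate 2,000 parental HEK293 cells per well; incubate ≥5 h, 37 C; add compounds in DMSO; incubate 18 h, 37 C; add CellTiter-Glo; wait 30 min at room temperature; read luminescence.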

Assay [13] is described as follows: qHTS assay for cell viability of the p53RE-bla HCT-116 cell line (AID 743292; active = well fitted curve in the direction sought with a large enough effect; an effect the other way counts as inactive or inconclusive; also: % is scaled to controls: 0 for no effect and ±100 for the full control effect; nearly all actives have a fitted effect of over 55% in size). The essentials: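 Intracellular ATP of p53RE-bla HCT-116 cells measured by luciferase luminescence following 16 h compound incubation at 37 C; DMSO-only wells served as vehicle controls.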
The target of assay [14] is Nuclear receptor subfamily 1 group I member 2 (Rattus norvegicus) (UniProt Q9R1A7). The assay is described as follows: qHTS assay for small molecule activators of the rat pregnane X receptor (rPXR) signaling pathway (AID 651751; call rule not given here; also: 0% is about no effect). Conditions: rPXR reporter cells, luciferase (One-Glo), 24 h.
The target of assay [15] is Peroxisome proliferator-activated receptor delta (Homo sapiens) (UniProt Q03181). Briefly: qHTS assay for small molecule agonists of peroxisome proliferator-activated receptor delta signaling (AID 588534).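 Also: 0% = DMSO basal wells and 100% = positive control agonist at 10 µM.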 The essentials: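 Titration series tested in agonist mode on beta-lactamase reporter cells; 18 hrs at 37 C after a 5 hr pre-incubation. Readout: CCF4 fluorescence, 2 hrs RT. Hill equation gives EC50 and maximal response.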

For assay [16], the target named is Vitamin D3 receptor (Homo sapiens) (UniProt P11473). Briefly: qHTS assay for small molecule antagonists of vitamin D receptor signaling (AID 588541).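 Also: receptor activated by calcitriol during compound treatment; series mostly up to about 77 µM; % is scaled to controls: 0 for no effect and ±100 for the full control effect.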 The essentials:
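Antagonist-mode beta-lactamase reporter assay: HEK293T VDR-UAS-bla cells were exposed to titrated compound alongside 1-alpha,25-dihydroxyvitamin D3 at 3 nM final for 16 h. Values were normalized to the 50 nM agonist control and DMSO basal, with IC50 and efficacy from Hill equation fits.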

A short description of assay [17]: qHTS assay for environmental chemicals that activate the Aryl hydrocarbon Receptor (AhR) signaling pathway (AID 651777; active = well fitted curve in the direction sought with a large enough effect; an effect the other way counts as inactive or inconclusive; also: % of control where 0% means no effect; nearly all actives have a fitted effect of over 15% in size). The following applies: 1A2-DRE human hepatoma cells, luciferase, 24 h; activation: stronger effect = higher value. The essentials: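 Measured luciferase activity, read 30 min after One-Glo addition at room temperature, from human hepatoma cells bearing a dioxin response element–CYP1A2 promoter reporter and exposed to compound for 24 hr at 37 C.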

The nature of assay [18]: qHTS assay for small molecule antagonists of peroxisome proliferator-activated receptor delta signaling (AID 588535; active = well fitted inhibition curve with a large enough effect in the signal ratio, with a control signal flat, not every such curve was filed as active; the % refers to the signal ratio;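 as to max response: cells co-treated with a PPAR-delta agonist as stimulator during compound exposure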). Conditions: HEK293T PPARd-UAS-bla, beta-lactamase FRET ratio, 18 h; 460 nm channel. The essentials: (§2)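 Antagonist-mode qHTS using GeneBLAzer PPAR-delta-UAS-bla HEK293T cells; compound exposure 18 hrs at 37 C over a titration. Ratiometric CCF4 fluorescence at 460/530 nm; concentration-response points fitted to the Hill equation.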

Assay [19] has as its target Peroxisome proliferator-activated receptor delta (Homo sapiens) (UniProt Q03181). The description is as above. The essentials:
as §2

Assay [20] addresses Thyroid hormone receptor beta (Homo sapiens) (UniProt P10828). The assay is described as follows: qHTS assay for small molecule antagonists of thyroid hormone receptor beta signaling (AID 588547; active = well fitted inhibition curve with a large enough effect in the signal ratio, with a control signal flat, not every such curve was filed as active; the % refers to the signal ratio). The following applies: TR-UAS-bla HEK293, beta-lactamase ratio, antagonist mode, 18 h. The essentials: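 Inhibition of T3-driven (0.4nM final) beta-lactamase reporter activity was measured over 0.59 nM to 92 uM compound after 18 h at 37 C. The cells were GripTite HEK293 TR-UAS-bla in charcoal/dextran-stripped serum, with CCF4 ratio read-out and IC50 from Hill fits.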

Sequence of Retinoic acid receptor RXR-alpha (Homo sapiens) (P19793 whole entry, looked up): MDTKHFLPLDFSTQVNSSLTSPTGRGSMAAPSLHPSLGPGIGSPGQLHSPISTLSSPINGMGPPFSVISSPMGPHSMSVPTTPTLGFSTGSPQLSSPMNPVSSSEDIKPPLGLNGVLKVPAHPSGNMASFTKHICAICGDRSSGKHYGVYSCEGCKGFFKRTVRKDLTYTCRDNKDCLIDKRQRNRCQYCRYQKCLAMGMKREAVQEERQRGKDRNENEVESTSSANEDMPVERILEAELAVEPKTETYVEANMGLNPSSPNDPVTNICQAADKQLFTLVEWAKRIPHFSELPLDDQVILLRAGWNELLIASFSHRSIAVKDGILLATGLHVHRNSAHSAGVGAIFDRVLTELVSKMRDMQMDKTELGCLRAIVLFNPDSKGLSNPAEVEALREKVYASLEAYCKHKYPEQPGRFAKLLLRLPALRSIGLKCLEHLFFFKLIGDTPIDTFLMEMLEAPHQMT
Sequence of Estrogen receptor (Homo sapiens) (P03372 whole entry, looked up): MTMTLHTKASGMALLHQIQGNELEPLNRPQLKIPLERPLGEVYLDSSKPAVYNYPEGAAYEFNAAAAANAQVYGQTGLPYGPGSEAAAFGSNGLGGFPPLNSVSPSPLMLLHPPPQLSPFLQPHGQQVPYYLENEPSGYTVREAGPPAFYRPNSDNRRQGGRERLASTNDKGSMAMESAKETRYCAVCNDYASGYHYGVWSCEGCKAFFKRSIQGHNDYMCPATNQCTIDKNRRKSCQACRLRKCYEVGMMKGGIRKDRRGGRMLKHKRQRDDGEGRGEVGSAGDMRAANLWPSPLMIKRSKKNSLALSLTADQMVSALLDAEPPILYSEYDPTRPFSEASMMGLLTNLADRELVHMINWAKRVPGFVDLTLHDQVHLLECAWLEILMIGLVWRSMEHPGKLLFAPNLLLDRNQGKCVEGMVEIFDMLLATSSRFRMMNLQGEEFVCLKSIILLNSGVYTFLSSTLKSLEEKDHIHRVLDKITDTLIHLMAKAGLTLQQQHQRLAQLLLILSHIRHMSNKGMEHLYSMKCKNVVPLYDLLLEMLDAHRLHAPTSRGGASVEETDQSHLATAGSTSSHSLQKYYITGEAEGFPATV
Sequence of Peroxisome proliferator-activated receptor alpha (Homo sapiens) (Q07869 whole entry, looked up): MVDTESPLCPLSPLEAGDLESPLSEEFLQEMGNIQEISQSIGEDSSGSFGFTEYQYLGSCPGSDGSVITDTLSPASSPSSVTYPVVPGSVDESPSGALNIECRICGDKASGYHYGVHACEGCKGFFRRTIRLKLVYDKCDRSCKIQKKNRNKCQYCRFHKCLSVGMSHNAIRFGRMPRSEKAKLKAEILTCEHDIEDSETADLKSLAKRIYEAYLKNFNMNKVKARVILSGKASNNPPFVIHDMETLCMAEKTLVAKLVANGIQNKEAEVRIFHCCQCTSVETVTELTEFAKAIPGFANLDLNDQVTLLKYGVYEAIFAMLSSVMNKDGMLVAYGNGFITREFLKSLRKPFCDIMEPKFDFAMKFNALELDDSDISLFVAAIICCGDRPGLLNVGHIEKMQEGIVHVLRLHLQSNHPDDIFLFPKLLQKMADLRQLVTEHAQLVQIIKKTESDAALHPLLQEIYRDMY
Sequence of Peroxisome proliferator-activated receptor delta (Homo sapiens) (Q03181 whole entry, looked up): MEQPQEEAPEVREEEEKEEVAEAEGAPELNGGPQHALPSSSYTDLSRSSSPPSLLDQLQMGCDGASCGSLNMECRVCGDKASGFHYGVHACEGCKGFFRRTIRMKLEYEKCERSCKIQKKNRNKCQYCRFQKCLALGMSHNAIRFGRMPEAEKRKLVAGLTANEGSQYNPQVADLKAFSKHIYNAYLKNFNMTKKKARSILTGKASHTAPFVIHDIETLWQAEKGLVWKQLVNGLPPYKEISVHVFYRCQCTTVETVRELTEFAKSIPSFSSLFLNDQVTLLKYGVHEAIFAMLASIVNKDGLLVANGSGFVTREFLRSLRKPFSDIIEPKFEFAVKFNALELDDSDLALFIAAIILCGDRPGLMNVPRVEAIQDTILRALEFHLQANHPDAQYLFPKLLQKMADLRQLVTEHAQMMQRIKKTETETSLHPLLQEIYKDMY
Sequence of Glucocorticoid receptor (Homo sapiens) (P04150 whole entry, looked up): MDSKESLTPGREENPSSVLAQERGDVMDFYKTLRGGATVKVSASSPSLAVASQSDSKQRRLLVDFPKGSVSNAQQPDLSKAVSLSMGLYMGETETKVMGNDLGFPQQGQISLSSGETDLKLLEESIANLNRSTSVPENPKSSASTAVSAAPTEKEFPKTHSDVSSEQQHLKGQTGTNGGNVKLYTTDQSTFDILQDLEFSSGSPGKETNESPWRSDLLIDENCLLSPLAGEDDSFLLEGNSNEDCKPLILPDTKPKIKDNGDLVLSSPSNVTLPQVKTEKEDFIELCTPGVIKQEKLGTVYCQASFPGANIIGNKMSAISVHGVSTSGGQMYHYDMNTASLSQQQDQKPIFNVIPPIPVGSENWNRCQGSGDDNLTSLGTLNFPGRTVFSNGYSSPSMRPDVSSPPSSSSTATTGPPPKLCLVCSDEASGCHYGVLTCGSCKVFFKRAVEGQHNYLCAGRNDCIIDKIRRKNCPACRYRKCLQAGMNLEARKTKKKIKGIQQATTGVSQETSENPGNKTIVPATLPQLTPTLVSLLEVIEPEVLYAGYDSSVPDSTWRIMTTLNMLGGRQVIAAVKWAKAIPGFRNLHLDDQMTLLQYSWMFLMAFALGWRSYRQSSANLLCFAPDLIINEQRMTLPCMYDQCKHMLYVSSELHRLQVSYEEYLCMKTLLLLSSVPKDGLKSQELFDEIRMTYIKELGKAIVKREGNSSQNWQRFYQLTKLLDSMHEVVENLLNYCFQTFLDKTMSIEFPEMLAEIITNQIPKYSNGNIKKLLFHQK
Sequence of Nuclear receptor subfamily 1 group I member 2 (Rattus norvegicus) (Q9R1A7 whole entry, looked up): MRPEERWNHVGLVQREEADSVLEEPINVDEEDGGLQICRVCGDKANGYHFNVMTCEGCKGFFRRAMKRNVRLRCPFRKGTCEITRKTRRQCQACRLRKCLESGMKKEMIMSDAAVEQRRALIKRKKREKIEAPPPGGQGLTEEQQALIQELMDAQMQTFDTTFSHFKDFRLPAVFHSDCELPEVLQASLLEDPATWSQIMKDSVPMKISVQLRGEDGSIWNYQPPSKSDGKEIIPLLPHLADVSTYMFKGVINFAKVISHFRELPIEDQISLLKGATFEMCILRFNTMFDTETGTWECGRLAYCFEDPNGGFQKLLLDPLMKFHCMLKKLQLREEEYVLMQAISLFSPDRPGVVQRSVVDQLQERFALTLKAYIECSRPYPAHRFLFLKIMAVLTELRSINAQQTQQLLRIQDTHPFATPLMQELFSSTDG
Sequence of Thyroid hormone receptor beta (Homo sapiens) (P10828 whole entry, looked up): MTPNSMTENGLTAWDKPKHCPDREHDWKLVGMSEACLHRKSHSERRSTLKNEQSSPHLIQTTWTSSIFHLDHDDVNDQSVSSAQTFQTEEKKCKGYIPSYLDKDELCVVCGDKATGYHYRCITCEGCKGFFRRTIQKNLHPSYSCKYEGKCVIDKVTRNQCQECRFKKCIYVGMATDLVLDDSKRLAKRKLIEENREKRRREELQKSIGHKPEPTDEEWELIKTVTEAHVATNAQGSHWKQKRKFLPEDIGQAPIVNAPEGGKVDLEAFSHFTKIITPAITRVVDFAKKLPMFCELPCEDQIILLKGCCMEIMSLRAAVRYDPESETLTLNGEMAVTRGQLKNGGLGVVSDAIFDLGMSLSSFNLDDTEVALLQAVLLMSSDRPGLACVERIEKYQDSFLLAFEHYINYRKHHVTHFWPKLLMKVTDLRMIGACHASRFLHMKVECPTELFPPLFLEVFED
Sequence of Vitamin D3 receptor (Homo sapiens) (P11473 whole entry, looked up): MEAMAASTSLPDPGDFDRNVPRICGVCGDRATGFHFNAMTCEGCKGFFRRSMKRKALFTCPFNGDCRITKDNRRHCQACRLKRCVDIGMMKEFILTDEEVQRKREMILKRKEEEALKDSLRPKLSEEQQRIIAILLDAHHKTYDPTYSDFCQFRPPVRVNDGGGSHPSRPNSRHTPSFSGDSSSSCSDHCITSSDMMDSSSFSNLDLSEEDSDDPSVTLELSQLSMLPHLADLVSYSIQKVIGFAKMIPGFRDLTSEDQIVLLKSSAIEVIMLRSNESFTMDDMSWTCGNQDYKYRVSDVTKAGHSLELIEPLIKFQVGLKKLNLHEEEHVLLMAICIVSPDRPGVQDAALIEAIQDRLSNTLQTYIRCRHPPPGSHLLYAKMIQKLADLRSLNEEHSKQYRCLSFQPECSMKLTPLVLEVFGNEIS

Turning to `CNC(=O)O/N=C/C(C)(C)S(C)(=O)=O`, the Potency result in assay [1], in assay [2], in assay [3], in assay [4], in [10] and in [13] was “inactive” each time. Also, the max response was -10.7% in assay [5]; 0.762% (inactive) in assay [6]; -0.004% (inactive) in assay [9]; 1.38% (inactive) in assay [11]; 0.485% (inactive) in assay [12]; 1.26% (inactive) in assay [14]. Besides, the activation is -2.46% (inactive) in assay [7] and -1.23% (inactive) in assay [8].

On to `CC1(C)CCC(Cc2ccc(Cl)cc2)C1(O)Cn1cncn1` (centres undefined), for which the Potency result in assay [1], in assay [16], in assay [3], in [4], in assay [10] and in assay [13] was “inactive” in each case. In assay [15], the compound was called inactive. Besides, the max response in assay [5] was -14.2%; in assay [9], -1.67% (inactive); in [11], -10.5% (inactive). Moreover, the activation in [8] is -0.913% (inactive); in [17] it was -1.24% (inactive).

With `Cc1cccc2sc3nncn3c12`, the Potency entry in [1], in assay [19], in [3], in [4] and in assay [13] was “inactive” throughout. The compound was classed as inactive in [15]. Moreover, the max response in [18] is 26.1%; in [5], -10.6%; in [6] it was 2.1% (inactive); in [9], -0.811% (inactive); in [11], 0.787% (inactive); in [12] it was -3.66% (inactive). In addition, in assay [20], the activity change % (negative = inhibition) was 6.25% (inactive). For the same compound, the figures for the activation in assay [7], in [8] and in assay [17] were 2.35% (inactive), 0.0956% (inactive) and -0.0294% (inactive), respectively.

Take `COc1cc(OC)nc(NC(=O)NS(=O)(=O)c2ncccc2OCC(F)(F)F)n1`: the Potency result in assay [1], in assay [2], in [19], in assay [16], in assay [3] and in assay [10] was “inactive” in each case. Further, the Potency result in assay [13] is “inactive”. Besides, the result in assay [15] was inactive. In addition, the max response is -5.67% in assay [18]; -1.53% in assay [5]; -28.8% (inactive) in [6]; -0.694% (inactive) in [9]; -8.5% (inactive) in [11]; -8.98% (inactive) in assay [12]. Besides, the max response in assay [14] was -1.56% (inactive). Also, the activation in assay [7] is -0.487% (inactive); in assay [8], -0.186% (inactive); in assay [17], 1.59% (inactive).

Regarding `CNC(=O)Oc1cccc(N=CN(C)C)c1`, the Potency entry in assay [1], in [19], in assay [16], in assay [3], in assay [4] and in assay [10] was “inactive” throughout. Also, the result in assay [15] was inactive. Also, the max response was 16.5% in assay [18]; -11.7% in [5]; 10.6% (inactive) in assay [6]; 2.04% (inactive) in assay [9]; -21.4% (inactive) in assay [11]; -9.91% (inactive) in assay [12]. For the same compound, the max response in [14] was -4.82% (inactive). In addition, the activity change % (negative = inhibition) in assay [20] was 4.27% (inactive). Also, the figures for the activation in assay [7] and in assay [17] were -4.39% (inactive) and 0.739% (inactive), respectively.

In the case of `COC(=O)/C=C(\C)OP(=O)(OC)OC`, the Potency entry in assay [1], in assay [2], in [19], in assay [16], in [3] and in [4] was “inactive” in each case. The Potency entry in assay [10] and in [13] was “inactive” each time. Further, the compound was called inactive in [15]. The max response in [18] is -21.6%; in [5], -19.7%; in assay [9] it was -1.45% (inactive); in assay [11] it was 12.7% (inactive); in [12], -3.83% (inactive); in assay [14], -0.069% (inactive). Moreover, the activation was -3.2% (inactive) in [7] and 0.265% (inactive) in assay [17].
